The values below come from PubChem BioAssay.

SMILES strings stand for the structures.

The test system of the first assay is Plasmodium falciparum Sir2 (PF13_0152, Sir2A). Kind of assay: pfSir2 binders on small-molecule microarrays, primary screen, biochemical, small-molecule microarray, 635 nm fluorescence (AID 1098).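 Further: score merges spot fluorescence intensity with its signal-to-noise ratio.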 The settings on record: small-molecule microarray binding, fluorescence 635 nm; higher = more signal.
`O=C(CS)NCCCCCNC(=O)[C@@H]1C[C@@H]2C(=O)N3CCC[C@H]3C(=O)N2[C@@H]1c1cccc(OCCO)c1` gave a composite z-score of 1.47.

Molecule `COCCOC(=O)N1C(=O)[C@@]2(c3cc(C#CCCO)ccc31)[C@H](C(=O)Nc1nc3ccccc3s1)[C@H]1C(=O)O[C@H](c3ccccc3)[C@H](c3ccccc3)N1[C@@H]2c1ccccc1OCCO` displayed a composite z-score of 1.42.

In the case of `C[C@@H]1NC(=O)[C@@]23C(=O)N[C@@H](Cc4ccccc4)C2[C@H](C)[C@@]2(C)O[C@H]2C3/C=C/C/C=C\CNC(=O)[C@@H]2CCCN2C1=O` (some centres not stated), the composite z-score worked out at 0.685.

In the case of `CCC[C@@H]1C[C@@]1(CCC)[C@@H](NC(=O)OCc1ccccc1)c1ccc(-c2ccccc2)cc1`, the composite z-score is -1.27.

The molecule `CC[C@H]1C2=C3C(CC[C@H]4C(OCc5ccc(F)cc5C(F)(F)F)OC[C@](C)([C@@H]34)N(C(=O)OC(C)(C)C)C2)C(COC)C1COC` (some centres not stated) showed a composite z-score of -0.0539.

Molecule `CC(C)(C)OC(=O)CC[C@@]1(C(=O)NCc2ccccc2)N=C(c2ccc(OCCCO)cc2)O[C@@H]1c1ccccc1N=[N+]=[N-]` registered a composite z-score of 0.71.

For `CCC(CC)C(O)C1C=CC2C(=O)N(c3ccccc3)C(=O)C2N1Nc1ccc(C(C)C)cc1` (configuration not stated), the composite z-score was 1.23.

In turn, `C[C@H]1NC(=O)[C@@]23C(=O)N[C@@H](Cc4ccccc4)C2[C@H](C)[C@@]2(C)O[C@H]2C3/C=C/C/C=C\CNC(=O)[C@H](Cc2ccccc2)NC1=O` (some centres not stated) gave a composite z-score of 1.29.

In turn, `COCCOC(=O)N1C(=O)[C@@]2(c3cc(C#CC4=CCCCC4)ccc31)[C@H](C(N)=O)[C@H]1C(=O)O[C@H](c3ccccc3)[C@H](c3ccccc3)N1[C@@H]2c1ccccc1OCCO` gave a composite z-score of 1.46.

`CCOC(=O)C[C@H]1[C@H](OC(=O)c2cc3ccccc3oc2=O)[C@@H](NC(=O)c2ccc(-c3ccccc3)cc2)c2cc(OCCCO)ccc2N1C(=O)c1ccc2ccccc2n1`: the composite z-score was 0.853.

`COC(=O)[C@@]1(Cc2ccc(F)cc2)[C@H]2c3cc(C(=O)N(C)C)n(Cc4cc(F)cc5c4OCOC5)c3C[C@H]2CN1C(=O)c1ccccc1` showed a composite z-score of 0.743.

`COC(=O)[C@@]1(Cc2ccccc2)[C@@H]2C(=CC(=O)[C@H]2CC(=O)C(=O)N(C)C)CN1C(=O)c1ccccc1` had a composite z-score of 0.971.

`CN1C(=O)C2C=CC(C(O)c3ccc(F)cc3)N(Nc3ccccc3)C2C1=O` (configuration not stated): the composite z-score amounted to 1.4.

`CCCC[C@@H]1C[C@H]1[C@@H](NC(=O)c1ccccc1)c1ccc(C(F)(F)F)cc1` registered a composite z-score of -0.829.

Regarding `COc1ccc([Si](C)(C)[C@H]2[C@H](CCn3cc([C@H](O)c4ccccc4)nn3)O[C@@]3(C(=O)N(Cc4ccc(N5C(=O)c6cccc7cccc5c67)cc4)c4ccccc43)[C@@H]2C)cc1`, the composite z-score was found to be 0.93.

For the molecule `C[N+](C)(C)CCCC[C@@H]1NC(=O)[C@H]2C[C@@H](C(=O)NCCCCCCN)[C@@H](c3ccc(O)cc3)N2C1=O`, the composite z-score was 1.38.

Consider `O[C@@H](Cc1ccccc1)[C@@H](/C=C/C1CC1)N(CC#Cc1ccccc1)Cc1cccc(Cl)c1`, for which the composite z-score was -0.546.

Molecule `CCOC(=O)C[C@H]1[C@H](OC(=O)c2ccccc2-c2ccccc2)[C@@H](NC(=O)c2ccc(-c3ccccc3)cc2)c2cc(OCCCO)ccc2N1C(=O)c1ccc2ccccc2n1` displayed a composite z-score of 0.533.

`CN(C)c1ccc(C(O)C2C=CC3C(=O)N(c4ccccc4)C(=O)C3N2Nc2ccc([N+](=O)[O-])cc2)cc1` (configuration not stated): the composite z-score amounted to 1.53.

Consider `COC(=O)[C@@]1(Cc2ccc(OC)cc2)[C@H]2c3cc(C(=O)N4CCCC4)n(Cc4c(-c5ccccc5)noc4C)c3C[C@H]2CN1C(=O)c1ccccc1`, for which the composite z-score was determined as 0.743.

Consider `COc1ccc(-c2nc(-c3ccccc3)c3c(c2C)CO[Si]3(C(C)C)C(C)C)cn1`, for which the composite z-score is -0.18.

For `O=C1O[C@@H](c2ccccc2)[C@@H](c2ccccc2)N2[C@@H](c3ccc(O)cc3)[C@]3(C(=O)Nc4ccc(C#CC5=CCCCC5)cc43)[C@@H](C(=O)NC[C@H](O)c3ccccc3)[C@H]12`, the composite z-score was determined as 1.12.

In turn, `CO[C@H]1O[C@H](CO)[C@@H](OC(=O)Nc2ccccc2-c2ccccc2)[C@H](OC(=O)Nc2ccc3c(c2)OCO3)[C@H]1OC(=O)Nc1ccc2c(c1)OCO2` yielded a composite z-score of 1.38.

The molecule `COC(=O)[C@@]1(Cc2ccc(F)cc2)[C@H]2c3cc(C(=O)N4CCCC4)n(CCN4CNCC4=O)c3C[C@H]2CN1C(=O)c1ccccc1` returned a composite z-score of 1.51.

Molecule `CN(C)CCCNC(=O)[C@@H]1c2ccccc2C(=O)N(Cc2ccccc2Cl)[C@H]1c1ccc(CO)cc1` had a composite z-score of -0.405.

Tested on in another assay: not listed separately
The assay is described as follows: small-molecule microarray binders of probe aDKK1, primary screen, biochemical, biotinylated probe, 635/667 nm fluorescence (AID 1099).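 Further: score merges 667nm spot fluorescence with signal to noise across triplicate slides; reference of the scale not given here.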 The settings on record: higher = more signal.
The molecule `COc1cc2c(cc1O)C(C)N(Cc1ccc([N+](=O)[O-])o1)CC2` (configuration not stated) displayed a composite z-score of 0.749.

The molecule `COCCOC(=O)N1C(=O)[C@@]2(c3cc(C#Cc4ccc(OC)cc4)ccc31)[C@H](c1ccc(O)cc1)N1[C@H](c3ccccc3)[C@H](c3ccccc3)OC(=O)[C@H]1[C@@H]2C(=O)N1CCCCCCC1` displayed a composite z-score of 1.81.

Molecule `COc1ccc([Si](C)(C)[C@@H]2[C@@H](CC(=O)N(CCO)Cc3ccccc3)O[C@]3(C(=O)N(Cc4cccc(N5C(=O)c6cccc7cccc5c67)c4)c4ccccc43)[C@H]2C)cc1` came in with a composite z-score of -0.277.

Take `Cc1ccc(S[C@]2(C(=O)O)CC(=O)N(Cc3ccccc3Cl)[C@@H]2c2ccc(CO)cc2I)cc1`: the composite z-score was found to be 1.47.

For `COC(=O)C1=CC(CCCO)=CC(C2CC2)N(C)C=C1C(=O)OC` (configuration not stated), the composite z-score was -0.302.

`COCCOC(=O)N1C(=O)[C@@]2(c3cc(C#CCC(C(=O)OC)C(=O)OC)ccc31)[C@H](C(=O)N1CCc3cc(OC)c(OC)cc3C1)[C@H]1C(=O)O[C@H](c3ccccc3)[C@H](c3ccccc3)N1[C@@H]2c1ccc(OCCO)cc1` yielded a composite z-score of 0.0202.

As to `COc1ccc([Si](C)(C)[C@H]2[C@H](CCO)O[C@@]3(C(=O)N(Cc4cccc(N5C(=O)COc6ccccc65)c4)c4ccccc43)[C@@H]2C)cc1`, the composite z-score is 0.0114.

`CN(C)CCCNC(=O)[C@@]1(C)c2ccccc2C(=O)N(Cc2ccccc2)[C@H]1c1ccc(CO)cc1` gave a composite z-score of -0.719.

Turning to `COC(=O)c1c2oc(c1C(=O)OC)C(=O)N(Cc1ccccc1)Cc1cn(nn1)C[C@H](Cc1ccccc1)NC(=O)N[C@H](CO)CC2`, the composite z-score is -0.0239.

`[N-]=[N+]=NCc1ccccc1[C@H]1OC(c2ccc(OCCCO)cc2)=N[C@@]1(CCS(=O)(=O)c1ccccc1)C(=O)N1CCCCC1` came in with a composite z-score of 1.05.

Regarding `O=C(CS)NCCCCCNC(=O)[C@@H]1C[C@@H]2C(=O)N3CCC[C@H]3C(=O)N2[C@@H]1c1cccc(OCCO)c1`, the composite z-score was -0.137.

Regarding `COCCOC(=O)N1C(=O)[C@@]2(c3cc(C#CCCO)ccc31)[C@H](C(=O)Nc1nc3ccccc3s1)[C@H]1C(=O)O[C@H](c3ccccc3)[C@H](c3ccccc3)N1[C@@H]2c1ccccc1OCCO`, the composite z-score worked out at 0.331.

Regarding `C[C@@H]1NC(=O)[C@@]23C(=O)N[C@@H](Cc4ccccc4)C2[C@H](C)[C@@]2(C)O[C@H]2C3/C=C/C/C=C\CNC(=O)[C@@H]2CCCN2C1=O` (some centres not stated), the composite z-score was -0.33.

Regarding `CCC[C@@H]1C[C@@]1(CCC)[C@@H](NC(=O)OCc1ccccc1)c1ccc(-c2ccccc2)cc1`, the composite z-score was -0.163.

For the molecule `CC[C@H]1C2=C3C(CC[C@H]4C(OCc5ccc(F)cc5C(F)(F)F)OC[C@](C)([C@@H]34)N(C(=O)OC(C)(C)C)C2)C(COC)C1COC` (some centres not stated), the composite z-score came out at 0.222.

`CC(C)(C)OC(=O)CC[C@@]1(C(=O)NCc2ccccc2)N=C(c2ccc(OCCCO)cc2)O[C@@H]1c1ccccc1N=[N+]=[N-]` yielded a composite z-score of 1.03.

Molecule `CCC(CC)C(O)C1C=CC2C(=O)N(c3ccccc3)C(=O)C2N1Nc1ccc(C(C)C)cc1` (configuration not stated) showed a composite z-score of 0.789.

For the molecule `C[C@H]1NC(=O)[C@@]23C(=O)N[C@@H](Cc4ccccc4)C2[C@H](C)[C@@]2(C)O[C@H]2C3/C=C/C/C=C\CNC(=O)[C@H](Cc2ccccc2)NC1=O` (some centres not stated), the composite z-score was -0.354.

Molecule `COCCOC(=O)N1C(=O)[C@@]2(c3cc(C#CC4=CCCCC4)ccc31)[C@H](C(N)=O)[C@H]1C(=O)O[C@H](c3ccccc3)[C@H](c3ccccc3)N1[C@@H]2c1ccccc1OCCO` had a composite z-score of 0.195.

Regarding `CCOC(=O)C[C@H]1[C@H](OC(=O)c2cc3ccccc3oc2=O)[C@@H](NC(=O)c2ccc(-c3ccccc3)cc2)c2cc(OCCCO)ccc2N1C(=O)c1ccc2ccccc2n1`, the composite z-score was -0.183.

`COC(=O)[C@@]1(Cc2ccc(F)cc2)[C@H]2c3cc(C(=O)N(C)C)n(Cc4cc(F)cc5c4OCOC5)c3C[C@H]2CN1C(=O)c1ccccc1` gave a composite z-score of 1.25.

Consider `COC(=O)[C@@]1(Cc2ccccc2)[C@@H]2C(=CC(=O)[C@H]2CC(=O)C(=O)N(C)C)CN1C(=O)c1ccccc1`, for which the composite z-score turned out to be 1.08.

The molecule `CN1C(=O)C2C=CC(C(O)c3ccc(F)cc3)N(Nc3ccccc3)C2C1=O` (configuration not stated) returned a composite z-score of 0.4.

`CCCC[C@@H]1C[C@H]1[C@@H](NC(=O)c1ccccc1)c1ccc(C(F)(F)F)cc1` displayed a composite z-score of 0.455.

Regarding `COc1ccc([Si](C)(C)[C@H]2[C@H](CCn3cc([C@H](O)c4ccccc4)nn3)O[C@@]3(C(=O)N(Cc4ccc(N5C(=O)c6cccc7cccc5c67)cc4)c4ccccc43)[C@@H]2C)cc1`, the composite z-score came to 0.0396.

As for `C[N+](C)(C)CCCC[C@@H]1NC(=O)[C@H]2C[C@@H](C(=O)NCCCCCCN)[C@@H](c3ccc(O)cc3)N2C1=O`, the composite z-score amounted to 0.608.

In turn, `O[C@@H](Cc1ccccc1)[C@@H](/C=C/C1CC1)N(CC#Cc1ccccc1)Cc1cccc(Cl)c1` had a composite z-score of 0.232.

As for `CCOC(=O)C[C@H]1[C@H](OC(=O)c2ccccc2-c2ccccc2)[C@@H](NC(=O)c2ccc(-c3ccccc3)cc2)c2cc(OCCCO)ccc2N1C(=O)c1ccc2ccccc2n1`, the composite z-score was -0.293.

With `CN(C)c1ccc(C(O)C2C=CC3C(=O)N(c4ccccc4)C(=O)C3N2Nc2ccc([N+](=O)[O-])cc2)cc1` (configuration not stated), the composite z-score was 0.604.

For the molecule `COC(=O)[C@@]1(Cc2ccc(OC)cc2)[C@H]2c3cc(C(=O)N4CCCC4)n(Cc4c(-c5ccccc5)noc4C)c3C[C@H]2CN1C(=O)c1ccccc1`, the composite z-score was found to be 1.08.

For `COc1ccc(-c2nc(-c3ccccc3)c3c(c2C)CO[Si]3(C(C)C)C(C)C)cn1`, the composite z-score is -0.0958.

With `O=C1O[C@@H](c2ccccc2)[C@@H](c2ccccc2)N2[C@@H](c3ccc(O)cc3)[C@]3(C(=O)Nc4ccc(C#CC5=CCCCC5)cc43)[C@@H](C(=O)NC[C@H](O)c3ccccc3)[C@H]12`, the composite z-score was 0.603.
